# In ChEMBL document CHEMBL3988442, “University of Dundee, Small-Polar-MMV Screening Library” (2021):
# For some assays here: Measured potencies and affinities stand elsewhere.
# Key:
# Parameters in all cases: scale not given: direction of the effect not stated beside the values
# [1] = biological target: Protein translocase subunit SecA (Escherichia coli (strain K12)) (UniProt P10408); assay: Assay to Identify E. coli SecA ATPase Inhibitors; type: functional; conditions: 30 µM
# [2] = biological target: T1, Ubiquitin-activating enzyme e1, putative (Leishmania donovani (strain BPK282A1)) (UniProt E9BSI1); assay: Leishmania donovani Ubiquitin Activating Enzyme (LdE1); type: functional; conditions: 30 µM
# T1 sequence (whole entry): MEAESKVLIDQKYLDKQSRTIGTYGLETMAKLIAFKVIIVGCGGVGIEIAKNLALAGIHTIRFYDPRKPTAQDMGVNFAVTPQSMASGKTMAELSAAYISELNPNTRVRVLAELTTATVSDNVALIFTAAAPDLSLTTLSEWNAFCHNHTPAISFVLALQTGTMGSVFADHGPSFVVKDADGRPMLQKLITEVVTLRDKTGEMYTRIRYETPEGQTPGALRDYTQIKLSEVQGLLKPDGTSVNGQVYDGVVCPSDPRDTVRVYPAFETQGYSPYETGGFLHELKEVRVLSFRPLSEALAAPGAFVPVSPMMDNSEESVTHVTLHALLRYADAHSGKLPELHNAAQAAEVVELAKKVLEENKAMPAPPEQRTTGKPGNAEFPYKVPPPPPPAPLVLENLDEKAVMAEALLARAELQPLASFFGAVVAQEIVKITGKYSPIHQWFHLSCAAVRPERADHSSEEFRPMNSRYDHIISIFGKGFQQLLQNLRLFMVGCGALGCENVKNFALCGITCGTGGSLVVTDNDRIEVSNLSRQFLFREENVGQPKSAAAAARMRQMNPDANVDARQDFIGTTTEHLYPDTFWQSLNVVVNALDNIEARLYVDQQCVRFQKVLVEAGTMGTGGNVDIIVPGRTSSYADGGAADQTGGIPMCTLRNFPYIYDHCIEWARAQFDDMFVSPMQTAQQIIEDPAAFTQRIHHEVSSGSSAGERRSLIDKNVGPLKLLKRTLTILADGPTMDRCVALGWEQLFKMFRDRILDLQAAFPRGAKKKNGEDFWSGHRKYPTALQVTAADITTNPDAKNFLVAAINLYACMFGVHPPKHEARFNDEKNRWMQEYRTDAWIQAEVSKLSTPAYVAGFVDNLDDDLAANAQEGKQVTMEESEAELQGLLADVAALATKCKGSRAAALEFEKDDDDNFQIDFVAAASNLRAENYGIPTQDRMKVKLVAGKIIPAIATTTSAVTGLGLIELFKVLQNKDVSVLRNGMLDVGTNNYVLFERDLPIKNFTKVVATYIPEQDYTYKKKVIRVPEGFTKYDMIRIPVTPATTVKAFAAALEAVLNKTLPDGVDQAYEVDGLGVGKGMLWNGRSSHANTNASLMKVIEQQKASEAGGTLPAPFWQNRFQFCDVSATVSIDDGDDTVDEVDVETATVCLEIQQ
# [3] = biological target: AMP-activated protein kinase, AMPK (Homo sapiens) (UniProt P54646+O43741+P54619+Q9UGJ0+Q9Y478+Q13131+Q9UGI9); assay: AMP-dependent Kinase enzyme assay. An in vitro enzyme assay that detects ADP turnover that is directly proportional to AMPK activity. This uses naive AMPK that is activated during the assay with MK-8722; type: functional; conditions: 30 µM
# [4] = biological target: Sialic acid-binding Ig-like lectin 9 (Homo sapiens) (UniProt Q9Y336); assay: Hs-Siglec9 ALPHAscreen SOP 20170721; conditions: 10 µM
# Sialic acid-binding Ig-like lectin 9 (Homo sapiens), sequence (Q9Y336 whole entry): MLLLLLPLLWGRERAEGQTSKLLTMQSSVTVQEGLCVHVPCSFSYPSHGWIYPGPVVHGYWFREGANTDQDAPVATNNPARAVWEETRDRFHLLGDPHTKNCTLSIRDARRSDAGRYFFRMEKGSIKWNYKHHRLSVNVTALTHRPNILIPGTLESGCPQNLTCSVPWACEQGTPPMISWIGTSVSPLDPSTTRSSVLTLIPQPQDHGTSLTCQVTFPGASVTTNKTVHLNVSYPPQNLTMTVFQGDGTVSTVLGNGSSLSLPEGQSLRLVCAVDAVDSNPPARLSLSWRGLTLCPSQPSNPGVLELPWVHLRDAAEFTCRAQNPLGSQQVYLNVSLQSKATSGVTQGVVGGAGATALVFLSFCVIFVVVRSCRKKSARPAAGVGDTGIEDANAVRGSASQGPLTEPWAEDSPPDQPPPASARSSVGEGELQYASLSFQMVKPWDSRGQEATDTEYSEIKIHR
# Trypanosoma cruzi = assay: Trypanosoma cruzi phosphomannomutase and mannose-1-phosphate guanylyltransferase assay; type: functional; conditions: 10 µM
# [5] = biological target: T2, Arginase-2, mitochondrial (Homo sapiens) (UniProt P78540); assay: in vitro enzyme assay to detect the production of urea directly proportional to the activity of Arginase II; type: functional; conditions: 33.3 µM; also: in the data most compounds retested in dose-response had high values
# T2 sequence (whole entry): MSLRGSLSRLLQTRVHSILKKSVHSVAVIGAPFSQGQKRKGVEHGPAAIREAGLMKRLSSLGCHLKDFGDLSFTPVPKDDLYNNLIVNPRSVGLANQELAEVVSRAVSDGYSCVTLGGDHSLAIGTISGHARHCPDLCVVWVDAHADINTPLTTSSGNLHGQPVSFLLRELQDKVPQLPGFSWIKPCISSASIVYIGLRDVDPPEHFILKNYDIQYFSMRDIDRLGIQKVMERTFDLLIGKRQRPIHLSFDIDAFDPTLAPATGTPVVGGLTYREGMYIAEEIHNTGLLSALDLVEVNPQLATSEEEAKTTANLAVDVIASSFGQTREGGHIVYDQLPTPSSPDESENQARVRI
# [6] = biological target: T3, Proteasome subunit beta (Trypanosoma cruzi) (UniProt O96673); assay: Trypanosoma cruzi proteasome chymotrypsin-like activity (TcProtChymo) assay.; also: in the data most compounds retested in dose-response had high values; type: functional; conditions: 9.37 µM
# T3 sequence (whole entry): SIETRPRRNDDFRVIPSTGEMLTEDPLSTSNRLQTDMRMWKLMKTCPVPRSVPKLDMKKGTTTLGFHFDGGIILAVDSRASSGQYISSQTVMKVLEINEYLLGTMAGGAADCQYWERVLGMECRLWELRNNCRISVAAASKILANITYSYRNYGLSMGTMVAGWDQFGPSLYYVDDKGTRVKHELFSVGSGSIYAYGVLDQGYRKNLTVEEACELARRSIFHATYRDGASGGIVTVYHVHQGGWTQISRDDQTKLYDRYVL
# Homo sapiens = species: Homo sapiens; assay: To identify inhibition of the IFN signalling (Jak-Stat) pathway via expression of an eGFP reporter gene under the control of an IFN-stimulated response element (ISRE) containing MxA promoter.; type: functional; conditions: 30 µM
# [7] = biological target: T4, Tyrosyl-tRNA synthetase, putative (Trypanosoma cruzi (strain CL Brener)) (UniProt Q4DSP6); assay: Trypanosoma cruzi tyrosyl tRNA synthetase (TcYRS) _High Tyrosine SOP; type: functional; conditions: 30 µM; also: in the data most compounds retested in dose-response had high values
# T4 sequence (whole entry): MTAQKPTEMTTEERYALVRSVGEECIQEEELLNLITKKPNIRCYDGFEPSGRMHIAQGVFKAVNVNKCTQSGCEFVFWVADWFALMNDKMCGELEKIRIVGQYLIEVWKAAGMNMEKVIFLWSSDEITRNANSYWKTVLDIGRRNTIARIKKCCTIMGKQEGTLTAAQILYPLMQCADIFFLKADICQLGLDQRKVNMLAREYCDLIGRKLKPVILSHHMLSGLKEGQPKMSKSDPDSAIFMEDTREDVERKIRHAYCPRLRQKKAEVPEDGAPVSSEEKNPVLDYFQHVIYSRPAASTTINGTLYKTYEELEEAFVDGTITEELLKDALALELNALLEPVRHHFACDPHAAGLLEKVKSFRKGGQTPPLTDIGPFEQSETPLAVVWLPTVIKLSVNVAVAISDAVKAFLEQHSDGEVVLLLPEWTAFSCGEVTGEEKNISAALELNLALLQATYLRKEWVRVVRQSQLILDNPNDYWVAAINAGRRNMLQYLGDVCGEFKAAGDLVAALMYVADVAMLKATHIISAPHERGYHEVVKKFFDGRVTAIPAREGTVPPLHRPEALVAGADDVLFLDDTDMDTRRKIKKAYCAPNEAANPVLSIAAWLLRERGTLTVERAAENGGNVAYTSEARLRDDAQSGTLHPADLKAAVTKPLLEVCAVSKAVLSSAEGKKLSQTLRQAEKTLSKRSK
# [8] = biological target: T4, Tyrosyl-tRNA synthetase, putative (Trypanosoma cruzi (strain CL Brener)); assay: Trypanosoma cruzi tyrosyl tRNA synthetase (TcYRS) SOP; type: functional; conditions: 30 µM
# [9] = biological target: Chromo domain-containing protein 1 (Saccharomyces cerevisiae (strain ATCC 204508 / S288c) (Baker's yeast)) (UniProt P32657); assay: ScCHD-1 Enzyme Inhibition Assay; type: functional; conditions: 30 µM; also: in the data most compounds retested in dose-response had high values
# Chromo domain-containing protein 1 (Saccharomyces cerevisiae (strain ATCC 204508 / S288c) (Baker's yeast)), sequence (P32657 whole entry, the tested form may be a part): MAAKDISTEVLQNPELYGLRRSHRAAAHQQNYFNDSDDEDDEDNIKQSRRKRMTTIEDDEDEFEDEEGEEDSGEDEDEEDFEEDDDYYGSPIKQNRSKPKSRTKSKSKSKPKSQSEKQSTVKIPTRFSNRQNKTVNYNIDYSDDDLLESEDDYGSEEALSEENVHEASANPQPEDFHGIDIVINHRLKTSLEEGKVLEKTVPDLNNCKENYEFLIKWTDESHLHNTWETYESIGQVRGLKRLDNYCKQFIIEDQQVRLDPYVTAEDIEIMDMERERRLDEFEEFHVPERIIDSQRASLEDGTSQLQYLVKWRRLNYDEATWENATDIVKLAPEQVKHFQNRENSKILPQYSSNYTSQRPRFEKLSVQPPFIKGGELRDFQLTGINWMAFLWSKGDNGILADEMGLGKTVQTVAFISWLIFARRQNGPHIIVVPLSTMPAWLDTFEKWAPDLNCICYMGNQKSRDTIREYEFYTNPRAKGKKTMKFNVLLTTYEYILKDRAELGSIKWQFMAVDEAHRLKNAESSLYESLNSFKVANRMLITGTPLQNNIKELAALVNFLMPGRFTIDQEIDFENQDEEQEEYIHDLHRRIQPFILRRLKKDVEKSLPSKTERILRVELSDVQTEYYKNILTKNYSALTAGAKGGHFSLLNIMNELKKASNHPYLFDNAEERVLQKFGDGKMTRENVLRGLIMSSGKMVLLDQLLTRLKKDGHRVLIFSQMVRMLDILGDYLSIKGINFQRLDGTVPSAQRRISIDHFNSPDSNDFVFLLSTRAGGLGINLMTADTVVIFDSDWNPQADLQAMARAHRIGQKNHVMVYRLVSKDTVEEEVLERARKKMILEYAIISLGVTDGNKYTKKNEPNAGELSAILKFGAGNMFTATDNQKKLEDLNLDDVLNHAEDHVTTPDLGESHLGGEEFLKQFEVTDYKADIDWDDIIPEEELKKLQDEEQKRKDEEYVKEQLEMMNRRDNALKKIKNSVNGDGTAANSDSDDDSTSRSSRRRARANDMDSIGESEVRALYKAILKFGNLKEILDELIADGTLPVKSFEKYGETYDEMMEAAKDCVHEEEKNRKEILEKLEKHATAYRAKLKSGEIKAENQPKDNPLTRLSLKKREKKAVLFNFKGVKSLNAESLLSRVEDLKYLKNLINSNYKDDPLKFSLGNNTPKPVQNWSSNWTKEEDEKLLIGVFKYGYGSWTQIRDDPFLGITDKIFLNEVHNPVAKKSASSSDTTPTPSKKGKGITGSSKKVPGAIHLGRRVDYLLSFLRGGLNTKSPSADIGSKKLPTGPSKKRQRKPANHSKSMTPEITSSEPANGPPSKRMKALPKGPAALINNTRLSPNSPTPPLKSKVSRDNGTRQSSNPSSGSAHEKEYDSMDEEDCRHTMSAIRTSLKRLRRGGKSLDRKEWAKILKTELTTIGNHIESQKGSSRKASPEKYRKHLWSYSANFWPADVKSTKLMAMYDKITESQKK
# Protein translocase subunit SecA (Escherichia coli (strain K12)), sequence (P10408 whole entry): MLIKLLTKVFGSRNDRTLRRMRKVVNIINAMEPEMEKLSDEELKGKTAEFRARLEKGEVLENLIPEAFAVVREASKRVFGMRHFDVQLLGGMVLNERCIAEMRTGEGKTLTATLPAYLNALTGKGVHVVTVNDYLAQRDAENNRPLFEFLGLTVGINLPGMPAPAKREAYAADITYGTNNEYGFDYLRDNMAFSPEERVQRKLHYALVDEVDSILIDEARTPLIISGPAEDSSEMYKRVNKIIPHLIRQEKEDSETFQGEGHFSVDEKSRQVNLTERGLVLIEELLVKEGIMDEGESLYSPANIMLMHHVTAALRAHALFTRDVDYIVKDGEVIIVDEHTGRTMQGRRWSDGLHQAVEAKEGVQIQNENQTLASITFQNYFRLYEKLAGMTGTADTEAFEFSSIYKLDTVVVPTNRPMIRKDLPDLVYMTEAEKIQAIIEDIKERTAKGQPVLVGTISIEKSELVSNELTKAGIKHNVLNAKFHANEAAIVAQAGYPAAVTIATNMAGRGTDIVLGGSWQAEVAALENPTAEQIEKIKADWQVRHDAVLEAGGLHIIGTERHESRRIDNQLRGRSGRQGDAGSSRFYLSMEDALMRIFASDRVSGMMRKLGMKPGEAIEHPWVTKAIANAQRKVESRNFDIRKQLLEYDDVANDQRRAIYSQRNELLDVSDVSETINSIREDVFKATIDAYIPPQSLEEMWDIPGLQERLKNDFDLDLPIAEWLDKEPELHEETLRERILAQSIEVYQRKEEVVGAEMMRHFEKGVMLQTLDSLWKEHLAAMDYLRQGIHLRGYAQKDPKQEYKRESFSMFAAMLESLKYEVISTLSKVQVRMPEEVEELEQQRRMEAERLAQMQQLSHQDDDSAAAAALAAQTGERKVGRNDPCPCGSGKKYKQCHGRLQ
Compound,Percent Effect [1],Percent Effect [2],Percent Effect [3],Percent Effect [4],Percent Effect (Trypanosoma cruzi),Percent Effect [5],Percent Effect [6],Percent Effect (Homo sapiens),Percent Effect [7],Percent Effect [8],Percent Effect [9]
O=C(Cn1nc(-c2cccs2)ccc1=O)N1CCCCCC1,-3.74%,-1.33%,5.86%,8.95%,1.77%,-10.4%,7.21%,9%,1.06%,7.69%,-3.49%
O=C(c1c[nH]c(=O)c(Cl)c1)N1C[C@@H]2CC[C@H](C1)N(Cc1ccccc1)C2,-3.94%,5.48%,12.1%,13.9%,2.58%,-8.78%,15.2%,9.64%,2.08%,11.1%,-3.03%
COCc1nc2cc(NCc3ccc(C)o3)ccc2o1,-4.96%,13.5%,-42.7%,8.51%,6.05%,37.1%,14.3%,-1.74%,13.9%,15.8%,-2.51%
CCn1c(C(=O)N2CCN(CC(C)O)CC2)cc2ccccc21 (configuration not stated),-8.12%,7.79%,-6.74%,7.69%,10.1%,-1.78%,6.42%,-0.229%,3.88%,21.9%,-10.6%
C[C@H]1C[C@@H]2CCN(C(=O)c3cccn3C)C[C@H]2O1,-0.284%,10.8%,2.27%,-5.58%,-8.89%,6.69%,17.5%,3.63%,-1.08%,5.13%,-0.358%
Cc1c(C2CCCN(C(=O)Cc3ccccn3)C2)n2c(nc1=O)CCC2 (configuration not stated),-4%,12.2%,4.92%,-3.29%,-5.53%,0.696%,15.3%,14.5%,6.45%,6.49%,-11.6%
CN(C)C(=O)CN1CCC2(CCCN(Cc3cccn3C)C2)C1=O (configuration not stated),-6.92%,10.7%,0.926%,-7.4%,-5.12%,-3.96%,18.2%,10.5%,1.06%,1.28%,-7.43%
O=C(CCC1CCCC1)NCCn1nc(C2CCNC2)c2nccnc21 (configuration not stated),-2.79%,12.2%,-13.6%,-8.06%,-6.52%,-5.34%,17.6%,23.6%,-3.23%,-3.9%,-19.5%
COc1cccc(N2CCN(CCC(=O)NC3CCCC3)CC2)c1,-4.61%,7.89%,6.03%,5.22%,-0.292%,-22.5%,16.6%,4.41%,9.57%,13%,-4.62%
CC(=O)N1CCCC1c1nccnc1Nc1cccc(C)n1 (configuration not stated),-1.59%,-5.33%,11.9%,5.31%,-1.57%,0.699%,1.15%,-9.62%,-1.06%,1.28%,4.34%
CCOc1cccc(CNc2ccccc2C(=O)OC)c1O,2.18%,6.67%,-9.62%,-4.44%,-4.32%,-10.7%,19%,21.5%,3.17%,7.69%,-13.3%
Cn1ncc2c1CN(Cc1cccnc1)CC2COCC1CC1 (configuration not stated),-0.107%,2.74%,-3.62%,3.4%,6.55%,4.79%,12.6%,-15.1%,4.17%,8.64%,-7.87%
Cc1cnn(C2CN(CC(=O)Nc3cccnc3)C2)c1,-4.23%,7.89%,-7.32%,-2.24%,-8.68%,2.52%,-0.254%,-0.514%,-4.43%,3.7%,3.7%
O=C(CCc1cccnc1)N(Cc1ccsc1)CC1CCCO1 (configuration not stated),-1.63%,-2.7%,-0.366%,-2.41%,1.93%,1.91%,10.3%,-6.2%,1.59%,7.32%,-3.52%
O=C(Cc1ccc2c(c1)OCCO2)NC1CCCC1,-5.5%,18.2%,2.67%,-8.79%,-11.2%,-2.85%,5.74%,32.2%,1.94%,7.32%,-5.69%
Cc1nc(C)c2c(n1)CCN(C(=O)CC1CC1)CC2,3.82%,10.8%,4.71%,-10.8%,-5.57%,2.87%,21.2%,10.2%,3.24%,12.8%,-3.91%
Cc1cccc(-c2ccc(C(=O)NCC(C)(C)C(N)=O)c(=O)[nH]2)c1,-5.4%,2.7%,-7.65%,17.1%,2.92%,-2.81%,5.41%,0.882%,-0.493%,11.1%,-14.8%
COc1ccc(S(=O)(=O)N2CCCC3(CCCN3S(C)(=O)=O)C2)cc1 (configuration not stated),-2.95%,10.8%,-2.61%,-2.37%,-8.31%,-2.73%,12.3%,7.81%,0%,8.64%,-3.67%
CC(C)(NCC(=O)NCCC#N)c1ccc2c(c1)OCCO2,-3.57%,27%,-8.79%,1.26%,3.49%,-8.42%,17.3%,3.81%,4.43%,23.5%,-9.99%
CCOC(=O)c1sc2ccsc2c1CN,-2.04%,-5.41%,-6.96%,-0.173%,-5.29%,3.88%,-7.36%,20.9%,0%,-1.22%,5.83%
CC(OCC1CC1)C(=O)N1CCCN(Cc2nccn2C)CC1 (configuration not stated),0.276%,13.9%,-2.47%,-3.62%,-5.64%,1.07%,19.4%,10.6%,3.12%,7.59%,-24.1%
Cc1nc(C)n(CC2CCCN(c3ncnc4sccc34)C2)n1 (configuration not stated),-2.59%,13.5%,-5.88%,-5.07%,-6.32%,0.401%,9.91%,65.9%,6.4%,16.1%,-6.06%
